# Results from the supplement of paper PMC6555819.
# Assays:
# Assay in all cases: PBM binding z-score (relative to random genomic background probes); higher = stronger binding; sequences stand for … in GC…GCGATTGACAGCGTAGAATGAAGG
# [1] = system: PPARg:RXRa DBDmut IVT, anti-RXR (DBD mutation: RXRa K156A/R161A, NR concentration 270 nM, RXRa partner concentration 90 nM)
# Summary of the method: (§1)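 Ligand-free nuclear receptor dimers were applied to custom Agilent 4×180K protein-binding microarrays whose double-stranded probes carried direct-repeat seeds, single-nucleotide variants, half-site ablations and random human genomic background sequences in 34-nt variable regions. Incubation lasted 1 h. Binding z-scores were computed against the random background probes from regression-normalized fluorescence.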
# [2] = system: PPARg:RXRa IVT, anti-PPARg (NR concentration 270 nM, RXRa partner concentration 90 nM)
# Summary of the method: as §1
# [3] = system: PPARg DBDmut:RXRa IVT, anti-PPARg (DBD mutation: PPARg1 K132A/R137A, NR concentration 270 nM, RXRa partner concentration 90 nM)
# Summary of the method: as §1
# [4] = system: PPARg DBDmut IVT, anti-PPARg (DBD mutation: PPARg1 K132A/R137A, NR concentration 270 nM)
# Summary of the method: as §1
# [5] = system: PPARg homodimer (NR concentration 180 nM)
# Summary of the method: as §1
# [6] = system: PXR:RXRa (NR concentration 270 nM, RXRa partner concentration 90 nM)
# Summary of the method: as §1
# [7] = system: PXR homodimer (NR concentration 270 nM)
# Summary of the method: as §1
# [8] = system: RARa homodimer (NR concentration 270 nM)
# Summary of the method: as §1
# [9] = system: RARb:RXRa (NR concentration 270 nM, RXRa partner concentration 90 nM)
# Summary of the method: as §1
# [10] = system: RARb homodimer (NR concentration 270 nM)
# Summary of the method: as §1
# [11] = system: RARg:RXRa (NR concentration 270 nM, RXRa partner concentration 90 nM)
# Summary of the method: as §1
# [12] = system: RARg homodimer (NR concentration 270 nM)
# Summary of the method: as §1
# [13] = system: RXRa DBDmut IVT, anti-RXR (DBD mutation: RXRa K156A/R161A, NR concentration 90 nM)
# Summary of the method: as §1
# [14] = system: THRa:RXRa (NR concentration 90 nM, RXRa partner concentration 90 nM)
# Summary of the method: as §1
# [15] = system: THRa homodimer (NR concentration 90 nM)
# Summary of the method: as §1
# [16] = system: VDR homodimer (NR concentration 270 nM)
# Summary of the method: as §1
# [17] = system: RARa:RXR (NR concentration 270 nM, RXRa partner concentration 90 nM)
# Summary of the method: as §1
# [18] = system: RXRa homodimer (NR concentration 180 nM)
# Summary of the method: as §1
# [19] = system: VDR:RXRa (NR concentration 270 nM, RXRa partner concentration 90 nM)
# Summary of the method: as §1
Sequence,PBM binding z-score [1],PBM binding z-score [2],PBM binding z-score [3],PBM binding z-score [4],PBM binding z-score [5],PBM binding z-score [6],PBM binding z-score [7],PBM binding z-score [8],PBM binding z-score [9],PBM binding z-score [10],PBM binding z-score [11],PBM binding z-score [12],PBM binding z-score [13],PBM binding z-score [14],PBM binding z-score [15],PBM binding z-score [16],PBM binding z-score [17],PBM binding z-score [18],PBM binding z-score [19]
TCATATAGGTCAAAGGTGAAAGTCGGTGTGGTAA,8.06,7.84,1.77,2.53,3.28,5.31,1.13,1.6,4.89,4.1,7.06,5.46,2.48,3.74,0.997,1.49,,,
CTCGAAAGGTCGTGCTTAGGTGAGTATACCAAAC,1,1.93,0.335,0.228,2.19,,0.515,0.262,3.72,3.07,5.09,3.82,2.24,4.2,1.11,1.05,4.22,4.91,3.36
ATCGAAAGGTCGTGAGGTGACTATACAGAAAGGC,0.761,2.62,1.76,1.47,1.55,,0.227,1.01,3.99,3.07,4.7,3.57,1.29,3.87,1.85,0.91,4.52,5.22,3.64
ATGTGTAGGTTACATCCGGGTCATTCAGGCTATG,2.96,4.13,1.02,1.88,3.03,,2.51,1.12,2.37,3.32,3.75,2.19,0.811,3.94,2.75,3.1,4.01,2.95,4.22
CAAGCTAGGTCAAAGGTCAAAGTCGAGCCAACCA,5.45,6.94,1.27,-0.285,5.21,,1.5,2.23,6.05,5.17,9.17,8.1,3.05,4.96,1.45,3.39,9.03,10.6,6.9
TCTCGGAGGACACGAAAGGTGAGAGCTCGACATC,1.27,0.956,-0.191,-0.811,0.673,,-0.496,-0.329,2.26,2.24,1.64,1.99,0.659,2.51,0.549,-0.374,1.05,0.812,
CGTCCAAGGTCAGAGAGGTCACTGAATGCCGAGT,3.27,4.05,0.000167,0.0701,3.8,,13.1,1.13,5.37,5.89,7.04,7.93,3.39,4.71,3.53,6.07,6.81,6.93,
ATATGTAGGTTAGCTGGCGTCATTCAGACTAGGC,6.56,5.58,1.28,0.35,0.334,,-0.283,0.262,0.462,-0.15,0.427,0.556,-0.166,-0.223,-0.829,-0.39,0.227,0.485,-0.12
TCTCGGAGGACACGAAAGGGCAGAGCTCGACATC,1.43,0.279,-1.54,-1.04,-0.108,,-0.585,-0.203,2.42,2.21,1.52,2.06,0.584,1.76,0.0765,-0.17,0.468,0.474,
GCTTACGGGTGAAAGGTTATAGCATGAATAGAAT,3.24,4.67,0.644,0.4,1.72,,0.0936,0.6,2.14,1.48,3.01,1.34,0.431,2.2,0.0422,-0.0188,4.93,4.95,2.17
ATACGTAGGTTACATCCGGGTCATTCAGGCTATG,1.15,2.36,1.24,0.742,1.87,,2.6,0.687,2.27,2.79,3.59,2.17,0.372,3.81,2.5,2.66,3.48,3.06,4.16
CGCCCAAGGTCAGCAGGTCAGTGAAAGCGACGTG,2.94,3.56,0.803,-0.776,3.74,,0.324,1.97,5.18,4.99,6.47,6.63,2.48,3.63,2.02,1.38,5.15,5.3,3.83
GCTTCCGGGTCAAAGGTTATAGCATGAATAGAAT,6.02,6.82,2.92,1.77,4.67,,0.927,0.795,4.45,2.99,6.81,4.53,2.8,4.61,1.46,2.25,8.48,9.29,
